Measured values taken from PubChem BioAssay AID1159580 (chemical genetic matrix, 2015).
The whole screen tested about 5,500 compounds, of which about 2,000 (36%) were called active. Not shown: some 18% with an inconclusive outcome. Some of the results follow. Values without a mark were called inactive. Cut-off read from the data, not from the text of the source: active = normalized growth mostly below about 0.91 (no sharp cut-off); inconclusive = no clear call, values can overlap the other calls; inactive = mostly above about 0.92.

Test: chemical genetic growth profiling, strain panel (AID 1159580);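 note: tested at 20 µM; growth read once vehicle control cultures reached saturation at 30 °C; 1 = growth at the plate median or of vehicle wells; lower values mean less growth of the strain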
Settings: S. cerevisiae deletion strains, growth OD

Cc1nc(-c2ccc(S(=O)(=O)Nc3ccc(Br)cc3Cl)s2)cs1
normalized growth (locus YAR019C, strain CDC15, stronger effect = lower value): 0.936 | normalized growth (locus YBL105C, strain PKC1, stronger effect = lower value): 0.946 | normalized growth (locus YBR135W, strain CKS1, stronger effect = lower value): 0.953 | normalized growth (locus YBR136W, strain MEC1, stronger effect = lower value): 0.942 | normalized growth (locus YBR160W, strain CDC28, stronger effect = lower value): 0.959 | normalized growth (locus YDL017W, strain CDC7, stronger effect = lower value): 0.942 | normalized growth (locus YDL028C, strain MPS1, stronger effect = lower value): 0.957 | normalized growth (locus YDL101C, strain DUN1, stronger effect = lower value): 0.956 | normalized growth (locus YDL108W, strain KIN28, stronger effect = lower value): 0.961 | normalized growth (locus YDL132W, strain cdc53, stronger effect = lower value): 0.951 | normalized growth (locus YDL214C, strain PRR2, stronger effect = lower value): 0.888 | normalized growth (locus YDR052C, strain DBF4, stronger effect = lower value): 0.941 | normalized growth (locus YDR054C, strain cdc34, stronger effect = lower value): 0.928 | normalized growth (locus YDR226W, strain ADK1, stronger effect = lower value): 0.943 | normalized growth (locus YDR477W, strain SNF1, stronger effect = lower value): 0.858 | normalized growth (locus YER123W, strain YCK3, stronger effect = lower value): 0.904 | normalized growth (locus YER133W, strain GLC7, stronger effect = lower value): 0.867 | normalized growth (locus YFL009W, strain cdc4, stronger effect = lower value): 0.957 | normalized growth (locus YFL029C, strain CAK1, stronger effect = lower value): 0.953 | normalized growth (locus YFR003C, strain YPI1, stronger effect = lower value): 0.949 | normalized growth (locus YFR019W, strain FAB1, stronger effect = lower value): 0.923 | normalized growth (locus YFR028C, strain CDC14, stronger effect = lower value): 0.952 | normalized growth (locus YGR040W, strain KSS1, stronger effect = lower value): 0.868 | normalized growth (locus YGR052W, strain FMP48, stronger effect = lower value): 0.866 | normalized growth (locus YGR092W, strain DBF2, stronger effect = lower value): 0.877 | normalized growth (locus YHR030C, strain SLT2, stronger effect = lower value): 0.575 (active) | normalized growth (locus YHR079C, strain IRE1, stronger effect = lower value): 0.778 | normalized growth (locus YHR082C, strain KSP1, stronger effect = lower value): 0.943 | normalized growth (locus YHR205W, strain SCH9, stronger effect = lower value): 0.944 | normalized growth (locus YIL147C, strain SLN1, stronger effect = lower value): 0.957 | normalized growth (locus YJL095W, strain BCK1, stronger effect = lower value): 0.84 | normalized growth (locus YJL128C, strain PBS2, stronger effect = lower value): 0.89 | normalized growth (locus YJL157C, strain FAR1, stronger effect = lower value): 0.893 | normalized growth (locus YJR016C, strain ILV3, stronger effect = lower value): 0.94 | normalized growth (locus YJR066W, strain TOR1 (second series), stronger effect = lower value): 0.882 | normalized growth (locus YJR066W, strain TOR1, stronger effect = lower value): 0.93 | normalized growth (locus YKL048C, strain ELM1, stronger effect = lower value): 0.919 | normalized growth (locus YKL067W, strain YNK1, stronger effect = lower value): 0.883 | normalized growth (locus YKL101W, strain HSL1, stronger effect = lower value): 0.864 | normalized growth (locus YKL193C, strain SDS22, stronger effect = lower value): 0.942 | normalized growth (locus YKL203C, strain TOR2, stronger effect = lower value): 0.893 | normalized growth (locus YLR113W, strain HOG1, stronger effect = lower value): 0.635 (active) | normalized growth (locus YLR133W, strain CKI1, stronger effect = lower value): 0.888 | normalized growth (locus YLR403W, strain SFP1, stronger effect = lower value): 0.863 | normalized growth (locus YML070W, strain DAK1, stronger effect = lower value): 0.856 | normalized growth (locus YMR001C, strain CDC5, stronger effect = lower value): 0.946 | normalized growth (locus YMR205C, strain PFK2 (second series), stronger effect = lower value): 0.907 | normalized growth (locus YMR277W, strain FCP1, stronger effect = lower value): 0.94 | normalized growth (locus YNL006W, strain LST8, stronger effect = lower value): 0.937 | normalized growth (locus YNL020C, strain ARK1, stronger effect = lower value): 0.884 | normalized growth (locus YNL161W, strain CBK1, stronger effect = lower value): 0.946 | normalized growth (locus YNL183C, strain NPR1, stronger effect = lower value): 0.901 | normalized growth (locus YNL207W, strain RIO2, stronger effect = lower value): 0.925 | normalized growth (locus YNL222W, strain SSU72, stronger effect = lower value): 0.952 | normalized growth (locus YNL307C, strain MCK1 (second series), stronger effect = lower value): 0.891 | normalized growth (locus YOL078W, strain AVO1, stronger effect = lower value): 0.952 | normalized growth (locus YOL136C, strain PFK27, stronger effect = lower value): 0.852 | normalized growth (locus YOR061W, strain CKA2, stronger effect = lower value): 0.859 | normalized growth (locus YOR119C, strain RIO1, stronger effect = lower value): 0.938 | normalized growth (locus YOR231W, strain MKK1, stronger effect = lower value): 0.79 | normalized growth (locus YOR329C, strain SCD5, stronger effect = lower value): 0.946 | normalized growth (locus YPL031C, strain PHO85, stronger effect = lower value): 0.862 | normalized growth (locus YPL153C, strain RAD53, stronger effect = lower value): 0.893 | normalized growth (locus YPL204W, strain HRR25, stronger effect = lower value): 0.846 | normalized growth (locus YPL209C, strain IPL1, stronger effect = lower value): 0.942 | normalized growth (locus YPL256C, strain CLN2, stronger effect = lower value): 0.672 (active) | normalized growth (locus YPR025C, strain CCL1, stronger effect = lower value): 0.953 | normalized growth (locus YPR106W, strain ISR1, stronger effect = lower value): 0.943 | normalized growth (locus YPR111W, strain DBF20, stronger effect = lower value): 0.926 | normalized growth (strain NNK1, stronger effect = lower value): 0.926 | normalized growth (strain TSCII, stronger effect = lower value): 0.937
